Test results: PubChem BioAssay (EPA / NIEHS)
Records with an inconclusive call do not appear. Calls of active or inactive are those of the source. Rule for the calls, unless noted: active = hit-call score of the fitted dose curve at least 0.9, where 1 is the maximum; inactive = score below 0.9.

Assays:
[1] = ATG_TCF_b_cat_CIS: Attagene CIS-FACTORIAL HepG2 Assay for human T-Cell-Factor with beta-catenin (TCF/b-cat) (AID 2282965); settings: HepG2 TCF/beta-catenin cis-reporter transcription, actives raise or lower the signal
Procedure, shortened: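 HepG2 cells transiently transfected with multiple cis-promoter-regulated reporter transcription units, so endogenous transcription factor activity is measured. Reporter mRNA read 24 hours after dosing by RT-PCR, fluorescent labelling and capillary electrophoresis; bidirectional fitting against DMSO.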

[2] = ATG_TAL_CIS: Attagene CIS-FACTORIAL HepG2 Assay for human TAL Basal Promoter (AID 2282966); settings: HepG2 Attagene cis-factorial TAL promoter reporter; actives raise or lower the signal;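 note: background control endpoint measuring basal TAL promoter reporter mRNA not a specific factor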
Procedure, shortened: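 In this cell-based multiplex, HepG2 liver cells bearing cis-promoter reporter constructs are dosed for 24 hours. Total RNA is reverse-transcribed and amplified, labelled fragments are sized by capillary electrophoresis, and signal changes are fitted bidirectionally versus DMSO.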

[3] = ATG_TGFb_CIS: Attagene CIS-FACTORIAL HepG2 Assay for human Transforming Growth Factor (TGF) (AID 2282967); settings: HepG2 Attagene CIS TGFb reporter, mRNA transcription; actives raise or lower the signal
Procedure, shortened: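 Readout: fluorescently labeled reporter cDNA fragments resolved by capillary electrophoresis after RT-PCR. Transfected HepG2 cells dosed for 24 h; endogenous TF activity at TGFB1-linked cis element; gain or loss fitted relative to DMSO.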

[4] = ATG_VDRE_CIS: Attagene CIS-FACTORIAL HepG2 Assay for human Vitamin D Receptor Element (VDRE) (AID 2282968); settings: HepG2 VDRE cis-reporter transcription, actives raise or lower the signal
Procedure, shortened: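 RT-PCR/CE readout of reporter mRNA; HepG2, transient transfection, 24 h dosing; DMSO baseline; bidirectional analysis.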

[5] = molecular target: Estrogen receptor (Homo sapiens) (UniProt P03372); test: ATG_ERa_TRANS: Attagene TRANS-FACTORIAL HepG2 Assay for human Estrogen Receptor alpha (ERa) (AID 2282970; active = hit-call score of the fitted dose curve at least 0.9, where 1 is the maximum); settings: HepG2 Attagene TRANS ERa GAL4 reporter, mRNA
Procedure, shortened: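 After 24 h of compound treatment, RNA from HepG2 cells bearing transfected GAL4-UAS reporter constructs is converted to cDNA, amplified and fluorescently labelled. Capillary electrophoresis resolves the ERa-linked reporter; DMSO serves as negative control.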

[6] = molecular target: Steroid hormone receptor ERR1 (Homo sapiens) (UniProt P11474); test: ATG_ERRa_TRANS: Attagene TRANS-FACTORIAL HepG2 Assay for human Estrogen-Related Receptor alpha (ERRa) (AID 2282971; active = hit-call score of the fitted dose curve at least 0.9, where 1 is the maximum); settings: HepG2 Attagene TRANS reporter, ERRa transactivation
Procedure, shortened: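 Transfected HepG2, 24 h dosing, ERRa-Gal4 chimera driving GAL4-UAS reporter. Readout: reporter mRNA via RT-PCR plus capillary electrophoresis (fluorescence). Positive direction vs DMSO control.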

[7] = molecular target: X-box-binding protein 1 (Homo sapiens) (UniProt P17861); test: ATG_Xbp1_CIS: Attagene CIS-FACTORIAL HepG2 Assay for human X-box Binding Protein 1 (XBP1) (AID 2282972); settings: HepG2 XBP1 cis-element reporter, Attagene multiplex; actives raise or lower the signal
Procedure, shortened: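 HepG2, transient MRTU transfection (cis-promoter driven), 24 h compound exposure. Total RNA → oligo(dT) RT → PCR → 6-FAM labeling → HpaI cut → CE. Bidirectional fit vs DMSO.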

[8] = ATG_GAL4_TRANS: Attagene TRANS-FACTORIAL HepG2 Assay for GAL4 (Internal Marker) (AID 2282976; active = hit-call score of the fitted dose curve at least 0.9, where 1 is the maximum); settings: HepG2 Attagene TRANS GAL4 internal marker reporter
Procedure, shortened: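 RT-PCR/capillary electrophoresis readout of reporter mRNA. HepG2, transient MRTU transfection (GAL4-UAS reporters), 24 h compound exposure. Background-control endpoint, positive direction vs DMSO baseline.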

[9] = molecular target: Nuclear receptor subfamily 1 group I member 3 (Homo sapiens) (UniProt Q14994); test: ATG_CAR_TRANS: Attagene TRANS-FACTORIAL HepG2 Assay for human Constitutive Androstane Receptor (CAR) (AID 2282969; active = hit-call score of the fitted dose curve at least 0.9, where 1 is the maximum;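 note: activators raise reporter mRNA above DMSO so AC50 marks induction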); settings: HepG2 Attagene TRANS-FACTORIAL CAR reporter
Procedure, shortened: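 HepG2 cells transiently transfected with multiplexed GAL4-UAS reporter units expressing chimeric NR-Gal4 proteins; compound exposure 24 h. Reporter mRNA measured by RT-PCR, 6-FAM labelling, HpaI digestion and capillary electrophoresis; gain-of-signal fitted against DMSO baseline.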

[10] = ATG_M_19_TRANS: Attagene TRANS-FACTORIAL HepG2 Assay for M19 Transcription Factor (Internal Marker) (AID 2282974; active = hit-call score of the fitted dose curve at least 0.9, where 1 is the maximum); settings: HepG2 Attagene TRANS-FACTORIAL M19 internal marker reporter
Procedure, shortened: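 Multiplexed TRANS format: HepG2 liver cells bearing transient GAL4-UAS reporter units, chemical treatment 24 h, reporter transcripts quantified by RT-PCR plus capillary electrophoresis. DMSO defines baseline.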

Measured: AC50

Sequence of Steroid hormone receptor ERR1 (Homo sapiens) (P11474 whole entry, looked up, the tested form may be a part): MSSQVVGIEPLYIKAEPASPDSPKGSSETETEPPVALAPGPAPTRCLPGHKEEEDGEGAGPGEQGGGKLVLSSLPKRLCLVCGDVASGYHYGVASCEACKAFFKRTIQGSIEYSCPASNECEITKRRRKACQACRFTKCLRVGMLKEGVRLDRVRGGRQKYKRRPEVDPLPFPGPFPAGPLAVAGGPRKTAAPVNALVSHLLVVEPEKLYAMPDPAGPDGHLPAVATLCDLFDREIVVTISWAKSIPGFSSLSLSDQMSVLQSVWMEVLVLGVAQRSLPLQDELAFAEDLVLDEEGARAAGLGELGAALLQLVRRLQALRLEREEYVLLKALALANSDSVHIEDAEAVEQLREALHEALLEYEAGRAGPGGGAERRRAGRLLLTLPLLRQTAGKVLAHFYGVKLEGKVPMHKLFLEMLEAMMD
Sequence of Estrogen receptor (Homo sapiens) (P03372 whole entry, looked up, the tested form may be a part): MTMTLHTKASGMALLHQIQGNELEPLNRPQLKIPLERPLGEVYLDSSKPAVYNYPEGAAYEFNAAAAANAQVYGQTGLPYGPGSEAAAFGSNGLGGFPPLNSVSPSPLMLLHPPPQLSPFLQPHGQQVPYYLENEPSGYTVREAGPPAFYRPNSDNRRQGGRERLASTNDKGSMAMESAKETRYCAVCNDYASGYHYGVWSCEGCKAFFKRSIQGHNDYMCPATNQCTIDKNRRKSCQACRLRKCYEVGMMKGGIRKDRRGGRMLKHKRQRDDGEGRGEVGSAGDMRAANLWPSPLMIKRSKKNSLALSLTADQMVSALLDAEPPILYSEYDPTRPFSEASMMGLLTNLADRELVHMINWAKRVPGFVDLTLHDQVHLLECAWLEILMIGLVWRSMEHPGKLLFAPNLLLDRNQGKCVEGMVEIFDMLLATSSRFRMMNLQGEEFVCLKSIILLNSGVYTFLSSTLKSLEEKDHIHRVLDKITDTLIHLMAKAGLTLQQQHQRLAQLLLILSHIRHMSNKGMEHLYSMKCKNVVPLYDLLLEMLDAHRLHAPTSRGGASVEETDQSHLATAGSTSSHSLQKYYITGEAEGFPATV
Sequence of X-box-binding protein 1 (Homo sapiens) (P17861 whole entry, looked up): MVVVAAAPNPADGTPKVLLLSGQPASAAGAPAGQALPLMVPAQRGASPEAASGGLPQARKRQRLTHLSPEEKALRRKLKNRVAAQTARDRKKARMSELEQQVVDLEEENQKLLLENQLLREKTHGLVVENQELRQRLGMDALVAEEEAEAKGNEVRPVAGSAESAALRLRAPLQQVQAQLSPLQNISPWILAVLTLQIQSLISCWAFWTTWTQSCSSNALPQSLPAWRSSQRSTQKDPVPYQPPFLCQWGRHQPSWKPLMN
Sequence of Nuclear receptor subfamily 1 group I member 3 (Homo sapiens) (Q14994 whole entry, looked up, the tested form may be a part): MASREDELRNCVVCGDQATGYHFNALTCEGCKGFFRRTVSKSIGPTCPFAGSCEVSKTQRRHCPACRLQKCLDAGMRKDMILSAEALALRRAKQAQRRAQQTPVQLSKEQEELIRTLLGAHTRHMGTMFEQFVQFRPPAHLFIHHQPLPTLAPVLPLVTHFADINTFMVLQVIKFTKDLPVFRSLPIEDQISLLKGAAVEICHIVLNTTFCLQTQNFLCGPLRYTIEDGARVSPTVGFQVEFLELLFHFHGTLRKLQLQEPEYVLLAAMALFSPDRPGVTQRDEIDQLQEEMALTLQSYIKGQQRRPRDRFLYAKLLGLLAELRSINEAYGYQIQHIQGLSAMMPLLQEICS

CCO[Si](CCC(F)(F)C(F)(F)C(F)(F)C(F)(F)C(F)(F)C(F)(F)F)(OCC)OCC
not listed: [9] | [10]
inactive: all other assays above

FC(F)(F)C(F)(F)C(F)(F)C(F)(F)C(F)(F)C(F)(F)CC1CO1 (configuration not stated)
not listed: [6]
inactive: all other assays above

Cc1cc(C)cc(O)c1
not listed: [9]
inactive: all other assays above

C=CC(F)(F)C(F)(F)C(F)(F)C(F)(F)C(F)(F)C(F)(F)C(F)(F)C(F)(F)C=C
active: [5] 2.76 µM
not listed: [8] | [9]
inactive: all other assays above

CC(=O)Nc1ccc(N=Nc2cc(C)ccc2O)cc1
active: [3] 11.6 µM | [4] 13.6 µM
inactive: [1] | [2] | [5] | [6] | [7]

FC(F)(F)C(F)(F)C(F)(F)C(F)(F)CCI
active: [5] 13.6 µM
not listed: [6]
inactive: all other assays above

CC(C)OC(=O)c1ccccc1C(=O)OC(C)C
active: [4] 14.2 µM | [5] 11.2 µM
not listed: [6] | [10]
inactive: all other assays above

O[Si](c1ccccc1)(c1ccccc1)c1ccccc1
active: [5] 4.11 µM
not listed: [8] | [9] | [10]
inactive: all other assays above

NC(=O)C(F)(F)C(F)(F)C(F)(F)C(F)(F)F
not listed: [6] | [10]
inactive: all other assays above

C=C(C)C(=O)OCC(F)(F)C(F)(F)C(F)(F)C(F)(F)C(F)(F)C(F)(F)C(F)(F)F
active: [5] 10.5 µM
not listed: [6]
inactive: all other assays above

Cc1cccc(N(C)C)c1
not listed: [6] | [10]
inactive: all other assays above

O=S(=O)(OCCOC(F)(F)F)C(F)(F)F
not listed: [9]
inactive: all other assays above

FC1CC(F)(F)C(F)(F)C1(F)F (configuration not stated)
not listed: [6]
inactive: all other assays above

CC(C)(C)c1ccc(OC2CCCCC2O)cc1 (configuration not stated)
active: [4] 26.8 µM
not listed: [6]
inactive: all other assays above

CCCCCCC(C)OC(=O)CCCCC(=O)OC(C)CCCCCC (configuration not stated)
inactive: [1] | [2] | [3] | [4] | [5] | [7]

CC(C)c1ccccc1N
active: [4] 35.5 µM
not listed: [6]
inactive: all other assays above

O=C(OCCOCCOCCOC(=O)c1ccccc1)c1ccccc1
active: [5] 2 µM
not listed: [6]
inactive: all other assays above

C#C[C@]1(O)CC[C@H]2[C@@H]3CCc4cc(OC)ccc4[C@H]3CC[C@@]21C
active: [3] 139 µM | [4] 0.921 µM | [5] 0.00914 µM
not listed: [6] | [10]
inactive: all other assays above

CC(CCl)OP(=O)(OC(C)CCl)OC(C)CCl (configuration not stated)
not listed: [8] | [9]
inactive: all other assays above

O=P(O)(O)OCCC(F)(F)C(F)(F)C(F)(F)C(F)(F)C(F)(F)C(F)(F)F
active: [3] 70.1 µM | [5] 10.4 µM
not listed: [6] | [9]
inactive: all other assays above

OCC(F)(F)C(F)(F)C(F)(F)C(F)F
not listed: [6] | [9]
inactive: all other assays above

O=C(O)C=C(C(F)(F)F)C(F)(F)F
not listed: [6] | [9] | [10]
inactive: all other assays above

O=C(O)C(F)(OC(F)(F)C(F)(OC(F)(F)C(F)(OC(F)(F)C(F)(F)C(F)(F)F)C(F)(F)F)C(F)(F)F)C(F)(F)F (configuration not stated)
not listed: [6] | [8] | [9]
inactive: all other assays above

O=C(O)C(F)(F)C(F)(F)C(F)(F)C(F)(F)C(F)(F)C(F)(F)C(F)(F)C(F)(F)C(F)(F)C(F)(F)C(F)(F)C(F)(F)F
active: [1] 100 µM | [3] 65.5 µM
not listed: [6] | [9]
inactive: all other assays above

C=CC(=O)OCC(F)(F)C(F)(F)C(F)(F)C(F)(F)COC(=O)C=C
active: [1] 44.9 µM | [4] 50 µM | [5] 38.3 µM | [7] 36.4 µM
inactive: [2] | [3] | [10] | [8]

OCC(F)(F)C(F)(F)C(F)(F)C(F)(F)C(F)(F)C(F)(F)F
active: [2] 239 µM
not listed: [6] | [9]
inactive: all other assays above

CC(Cc1ccc(O)c(O)c1)C(C)Cc1ccc(O)c(O)c1 (configuration not stated)
inactive: [3] | [10] | [8]
active: [1] 18.7 µM | [2] 6.72 µM | [4] 5.93 µM | [5] 9.13 µM | [7] 14.4 µM

Cc1ccc(S(=O)(=O)NCl)cc1
inactive: [1] | [2] | [3] | [5] | [7] | [8]

CCCCCC=O
not listed: [6] | [9]
inactive: all other assays above

OC[C@@H](O)[C@@H](O)[C@H](O)[C@@H](O)CO
active: [5] 26.2 µM
not listed: [6] | [9]
inactive: all other assays above

CCN(CC)c1ccc2c(C)cc(=O)oc2c1
inactive: [1] | [2] | [3] | [7] | [10]
active: [4] 9.28 µM | [5] 25.4 µM

C1COCCN1
not listed: [6] | [9]
inactive: all other assays above

CCCCCCS
active: [1] 68.8 µM
not listed: [6] | [9] | [10]
inactive: all other assays above

C=C(C)C(=O)OCCC(F)(F)C(F)(F)C(F)(F)C(F)(F)C(F)(C(F)(F)F)C(F)(F)F
active: [5] 7.49 µM
not listed: [6] | [8] | [9]
inactive: all other assays above

Nc1ccc(S(=O)(=O)Nc2nccs2)cc1
not listed: [6] | [9]
inactive: all other assays above

O=C(O)C(F)(F)C(F)(F)C(F)(F)C(F)(F)C(F)(F)C(F)(F)C(F)(F)C(F)(F)C(F)(F)C(F)F
active: [5] 24.6 µM
not listed: [6] | [9] | [10]
inactive: all other assays above

CS(C)(=O)=O
inactive: [1] | [2] | [3] | [4] | [5] | [7]

CCCCNc1ccccc1
not listed: [6] | [9]
inactive: all other assays above

FC(F)(I)C(F)(F)C(F)(F)C(F)(F)I
active: [5] 0.299 µM
not listed: [6] | [9]
inactive: all other assays above

O=C(O)C(F)(F)C(F)(F)C(F)(F)C(F)(F)C(F)(F)C(F)(F)C(F)(F)C(F)(F)C(F)(F)C(F)(F)C(F)(F)C(F)(F)C(F)(F)F
not listed: [6] | [9] | [10]
inactive: all other assays above

CC(C)=CCCC(C)CCOC(=O)C(C)C (configuration not stated)
not listed: [6] | [9]
inactive: all other assays above

O=C(O)C(F)(F)C(F)(F)C(F)F
not listed: [6] | [9]
inactive: all other assays above

O=C(O)C(F)(F)C(F)(F)C(F)(F)F
active: [5] 108 µM
not listed: [6] | [9]
inactive: all other assays above

FC(F)(F)C(F)(F)C(F)(F)C(F)(F)C(F)(F)C(F)(F)C(F)(F)Br
not listed: [6] | [9]
inactive: all other assays above

FC(F)(F)C(F)(F)C(F)(F)C(F)(F)C(F)(F)C(F)(F)C(F)(F)C(F)(F)CCS
not listed: [6] | [9]
inactive: all other assays above

O=C(C=Cc1ccccc1)OCC=Cc1ccccc1
active: [5] 18 µM
not listed: [6] | [9]
inactive: all other assays above

CCc1ccc(C(c2ccc(CC)cc2)C(Cl)Cl)cc1
inactive: [1] | [2] | [3] | [7] | [10]
active: [4] 2.84 µM | [5] 7.49 µM

Cc1ccc(S(=O)(=O)OCC(F)(F)C(F)(F)C(F)(F)C(F)(F)C(F)(F)C(F)F)cc1
not listed: [6] | [9] | [10]
inactive: all other assays above

CCCCOc1ccc(N)cc1
not listed: [6] | [9]
inactive: all other assays above

CCCCCCOC(=O)c1ccccc1
not listed: [6] | [8] | [9]
inactive: all other assays above

CC(C)(C)C(=O)CC(=O)C(F)(F)C(F)(F)C(F)(F)F
not listed: [6] | [8] | [9]
inactive: all other assays above

C=CC(=O)OCC(F)(F)C(F)(F)C(F)(F)C(F)(F)C(F)(F)C(F)(F)C(F)(F)F
active: [5] 15.6 µM
not listed: [6] | [9]
inactive: all other assays above

C(=C(c1ccccc1)c1ccccc1)c1ccccc1
active: [3] 100 µM | [5] 0.0329 µM
not listed: [6] | [9]
inactive: all other assays above

FC(F)(F)C(F)(F)C(F)(F)C(F)(F)C(F)(F)C(F)(F)C(F)(F)C(F)(F)F
not listed: [6] | [9]
inactive: all other assays above
